Reference: PubChem BioAssay (NCI)
Compounds without any hit were thinned out: in the full panel of roughly 83,000, 20% have a hit.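 A percent growth of 40 corresponds to 60% growth inhibition; 0 means no net growth; -100 means all cells died. Active threshold: below 10.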 Calls of active or inactive are those of the source.

Tests used:
Assay in all cases: NCI-60 one-dose screen, 48 h (100 = growth as untreated, 0 = no growth, -100 = all killed)
Details in all cases: 10 µM unless noted
[1] = system: DU-145 prostate
[2] = system: K-562 leukemia
[3] = system: MALME-3M melanoma
[4] = system: MDA-MB-231 breast
[5] = system: RXF 393 renal
[6] = system: SF-268 CNS
[7] = system: SF-295 CNS
[8] = system: SF-539 CNS
[9] = system: UACC-257 melanoma
[10] = system: M14 melanoma
[11] = system: HCT-15 colon
[12] = system: HT29 colon
[13] = system: SNB-19 CNS
[14] = system: U251 CNS
[15] = system: PC-3 prostate
[16] = system: SK-MEL-5 melanoma
[17] = system: UACC-62 melanoma
[18] = system: LOX IMVI melanoma
[19] = system: SK-MEL-28 melanoma
[20] = system: SNB-75 CNS

Measured: growth

Nc1ccc(Sc2ccc([N+](=O)[O-])c3nonc23)cc1
inactive: [1] 97.3% | [2] 26.7% | [3] 57% | [4] 92.4% | [5] 104% | [6] 98% | [7] 96.9% | [8] 91.9% | [9] 86.9% | [10] 88.7% | [11] 58.2% | [12] 70.8% | [13] 95.6% | [14] 90.9% | [15] 87.1% | [16] 88.1% | [17] 84.5% | [18] 80.3% | [19] 102%

COc1cc(C(=O)N2N=C(c3ccc(S(C)(=O)=O)cc3)CC2c2ccco2)cc(OC)c1OC (stereo not given)
inactive: [1] 82.5% | [2] 73.2% | [3] 61.7% | [4] 66.4% | [5] 66.4% | [6] 87.6% | [7] 42.9% | [8] 79.1% | [9] 80.6% | [10] 65.2% | [11] 39.4% | [12] 24.9% | [13] 75.9% | [14] 57.7% | [15] 51% | [16] 39.8% | [17] 29.3% | [18] 50.5% | [19] 89.2%

O=c1c2cc(F)ccc2sc2c(NCCN3CCOCC3)nc3ccccc3c12
inactive: [1] 68.4% | [3] 92% | [4] 25.9% | [5] 72.9% | [6] 68.7% | [7] 89.4% | [8] 74.7% | [9] 98.2% | [10] 46.5% | [11] 20.8% | [12] 21.6% | [13] 75.3% | [14] 52.4% | [15] 69% | [16] 95.1% | [17] 81.5% | [18] 20.6% | [19] 96.7%
active: [2] 0.338%

CCN(CC)c1ccc(C2=NN(C(C)=O)C(c3cc(OC)c(OC)c(OC)c3)C2)cc1 (stereo not given)
inactive: [3] 21.7% | [6] 18.8% | [9] 55.9% | [11] 12.8% | [20] 17.8% | [13] 40.1% | [15] 20.4% | [16] 23.4% | [17] 13.1% | [18] 31.5% | [19] 51.8%
active: [1] -39.4% | [2] -4.46% | [4] 3.7% | [5] -44% | [7] 7.69% | [8] 2.39% | [10] -28.8% | [12] 8.86%

COc1cc2cc(Oc3ccc(NC(=O)Nc4ccc(F)c(C(F)(F)F)c4)cc3)c(C)nc2cc1OCCN1CCOCC1
active: [2] 9.96% | [7] 0.809% | [12] 8.41% | [15] 5.95% | [16] -37.6%
inactive: [1] 23.3% | [3] 22.7% | [4] 39.6% | [5] 40.3% | [6] 32.1% | [8] 45.1% | [9] 12% | [10] 16.7% | [11] 13.6% | [13] 25.1% | [14] 13.6% | [17] 33.9% | [18] 12.8% | [19] 43.1%

CC(=O)N1N=C(c2ccc(Nc3nc(Nc4ccc(F)cc4)nc(Nc4ccc(Cl)cc4)n3)cc2)CC1c1ccc(Cl)cc1 (stereo not given)
inactive: [1] 111% | [2] 88.1% | [3] 110% | [4] 76.2% | [5] 88.8% | [6] 124% | [7] 123% | [8] 109% | [9] 104% | [10] 108% | [11] 93.4% | [12] 106% | [20] 70.1% | [13] 83.5% | [15] 68.8% | [16] 105% | [17] 99% | [18] 89.8% | [19] 121%

CN1CCN(CC(=O)N2c3cccc4cccc(c34)N(C(=O)CN3CCN(C)CC3)C2c2cn(-c3ccccc3)nc2-c2cccc([N+](=O)[O-])c2)CC1
active: [2] -43.9% | [3] -86.7% | [4] -60.9% | [5] -19.1% | [6] 7.89% | [7] -67.1% | [8] -86.1% | [9] -75.9% | [10] -81.7% | [11] -13.6% | [12] -33.5% | [16] -97.8% | [17] -83.6% | [18] -93.8% | [19] -89.5%
inactive: [1] 28.7% | [20] 65% | [13] 24.9% | [15] 22.6%

Cc1ccc2nc(NC(=O)CSc3nc(Cl)c(C#N)c(-c4ccccc4)n3)sc2c1
inactive: [1] 113% | [2] 99.7% | [3] 104% | [4] 111% | [5] 114% | [6] 111% | [7] 101% | [8] 102% | [9] 101% | [10] 97.9% | [11] 99.8% | [12] 102% | [13] 96% | [14] 99.1% | [15] 89.5% | [16] 102% | [17] 88.3% | [18] 94.3% | [19] 103%

COc1cc(/C=C2\C(=O)Nc3ccc(Br)cc32)cc(OC)c1OC
active: [5] -13.6%
inactive: [1] 91.8% | [2] 32.6% | [3] 88.6% | [4] 65.5% | [6] 84% | [7] 68.6% | [8] 85.6% | [9] 17.2% | [10] 79.2% | [11] 38.6% | [12] 24.4% | [13] 81% | [14] 51% | [15] 60.4% | [16] 56.9% | [17] 51.6% | [18] 57.2% | [19] 80.2%

CCCCCCNC(=O)Oc1ccc(/C(=C(\C)c2ccc(Cl)cc2)c2ccc(OCCN3CCCCC3)cc2)cc1
inactive: [1] 69.3% | [3] 31.6% | [4] 53.4% | [5] 24.1% | [6] 56.6% | [7] 48.2% | [8] 42.5% | [9] 18.6% | [13] 68% | [14] 34.7% | [15] 29.6% | [16] 25% | [17] 54.5% | [19] 29.4%
active: [2] 1.22% | [10] -33.5% | [11] 8.87% | [12] -10.1% | [18] 3.75%

O=c1ccn(Cc2cn(-c3c4ccccc4nc4ccccc34)nn2)c(=O)[nH]1
inactive: [1] 74.6% | [2] 33.1% | [3] 98.6% | [4] 89.4% | [5] 98.2% | [6] 99.6% | [7] 106% | [8] 101% | [9] 85.6% | [10] 98.4% | [11] 91.6% | [12] 104% | [13] 94.1% | [14] 89.5% | [15] 97.5% | [16] 91.3% | [17] 91.4% | [18] 74.2% | [19] 102%

COC(=O)c1ccc2[nH]c(O)c(C(=Nc3ccc(N(C)C(=O)CN4CCN(C)CC4)cc3)c3ccccc3)c2c1
inactive: [1] 21.5% | [4] 22.6% | [6] 27.7% | [7] 27.3% | [9] 35.4% | [10] 11.2% | [11] 12.3% | [12] 21.3% | [13] 42.6% | [14] 31.4% | [15] 36.3% | [16] 38.3% | [17] 74.6% | [18] 16.3% | [19] 29.3%
active: [2] 9.67% | [3] -6.01% | [5] -39.3% | [8] -25.5%

COc1ccc(C(=O)COC(=O)[C@H](C[Se][Se]C[C@H](NC(=O)c2ccc(Br)cc2F)C(=O)OCC(=O)c2ccc(OC)cc2)NC(=O)c2ccc(Br)cc2F)cc1
active: [1] -70.6% | [2] 9.64% | [3] -45.9% | [4] -57.5% | [5] -90.5% | [6] -54.3% | [7] -31.7% | [8] -93.9% | [9] -43.8% | [10] -73.9% | [11] -30.7% | [13] -38.1% | [14] -85.3% | [15] -63.8% | [16] -8.07% | [17] -89.5% | [18] -50.8% | [19] -74.5%
inactive: [12] 10.7%

Brc1c[n+](Cc2ccc3ccccc3c2)cn1Cc1ccc2ccccc2c1
inactive: [1] 38.5% | [2] 10.5% | [5] 21.6% | [6] 14.5% | [7] 49.6% | [8] 40.1% | [11] 93.6% | [13] 17.3% | [14] 21.5%
active: [3] -4.88% | [4] 8.23% | [9] -35.4% | [10] 1.8% | [20] -30.8% | [15] 8.5% | [16] -85.2% | [17] -59.8% | [18] -89% | [19] -3.7%

NC1CCN(c2nc(Nc3cccc(C(F)(F)F)c3)c3c(=O)[nH]ccc3n2)CC1
active: [1] 7.32% | [2] -48.7% | [3] -64.1% | [4] -62% | [5] -93.6% | [6] -46.2% | [7] -56.7% | [8] -96.5% | [9] -74.6% | [10] -95.2% | [11] -80% | [20] -76.8% | [13] -14.3% | [14] -82.1% | [16] -96.2% | [17] -80.4% | [18] -94.2% | [19] -85.4%
inactive: [15] 19.3%
